# Source: PubChem
# Hits are enriched below; roughly 6.7% of the tested compounds scored in any of these assays.
# GDH-TPI inh: GDH-TPI coupled enzyme inhibition counter-screen; inhibition, % at 4.8 µM; GDH-TPI coupled enzyme counterscreen, NADH absorbance; 1.2% of 360,000 active; AID 588335; in the data active = inhibition above about 30%;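 also: 0% = DMSO wells and 100% = wells lacking the enzyme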
# BoNT-A LC inh2: inhibitors of Botulinum neurotoxin A light chain protease | multiplex microsphere protease substrate cleavage, flow cytometry | inhibition, % at 10 µM | 0.17% of 360,000 active | AID 588499; also: plate controls were buffer without enzyme for full effect and enzyme alone for no effect
# Anthrax LF inh2: inhibitors of Bacillus anthracis lethal factor protease; multiplex microsphere protease cleavage assay, LF; P15917; AID 588501; 0.12% of 360,000 active; inhibition, % at 10 µM; also: plate controls were buffer without enzyme for full effect and enzyme alone for no effect
# BoNT-F LC inh: blocks Botulinum neurotoxin F light chain protease. Multiplex microsphere protease cleavage assay, flow cytometry. inhibition, % at 10 µM. 0.22% of 360,000 active; in the data active = inhibition above about 35%, passing the limit was not always enough; inconclusive = no clear call, values can overlap the other calls; also: plate controls were buffer without enzyme for full effect and enzyme alone for no effect
# Mtb FBA inh: Mtb fructose-bisphosphate aldolase inhibition. purified M. tuberculosis FBA, fluorescence read-out. inhibition, % at 1 µM. 2.3% of 360,000 active; in the data active = inhibition above about 27%;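 also: 0% = vehicle and 100% = reference inhibitor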
# Bead autofluor: flagged as autofluorescent in microsphere protease counterscreen. compound autofluorescence counterscreen, microsphere flow cytometry; stronger effect = higher value. fluorescence intensity (concentration not given with the values). 3.1% of 360,000 active. AID 624483; in the data active = fluorescence intensity above about 16000; inconclusive = no clear call, values can overlap the other calls
# * hit, by the source's call; ? = inconclusive; / = no result shown; + = active, no number. Rule as the data show it, unless noted: active = inhibition above about 30%; inconclusive = no clear call, values can overlap the other calls; inactive = below that.
SMILES,GDH-TPI inh,BoNT-A LC inh2,Anthrax LF inh2,BoNT-F LC inh,Mtb FBA inh,Bead autofluor
O=C1CCC(C(=O)OCc2c(Cl)cccc2Cl)N1 (stereo unspecified),-3,0,-1,1,6,20438*
COc1ccc2c(c1OC)C(=O)O[C@@H]2[C@H]1c2cc3c(cc2CCN1C)OCO3,12,-1,-8,-8,4,4209
C=CCNC(=O)c1ccc(N(Cc2ccc(Cl)cc2)S(C)(=O)=O)cc1,0,1,10,39*,-1,3005
O=C1C2(CCC13COC(c1ccc(O)cc1)OC3)COC(c1ccc(O)cc1)OC2 (stereo unspecified),-3,1,-5,-1,-1,22568*
CCSC1=C(C#N)C(c2ccccc2Cl)CC(=O)N1 (stereo unspecified),2,1,5,0,-1,4259
CCc1cc(=O)oc2cc(C)cc(OCC(=O)NC(Cc3c[nH]c4ccc(O)cc34)C(=O)O)c12 (stereo unspecified),8,0,-3,-8,12,5365
Cc1ccc(S(=O)(=O)NCc2ccccn2)c(C)c1C,-4,3,-1,28,1,4203
Cc1ccc(NS(=O)(=O)c2ccccc2F)cc1S(=O)(=O)N1CCCCCC1,-3,2,2,0,1,5869
COc1ccc(C2C(=O)N(CCc3ccccc3)CC(=O)N2C2CCCCC2)cc1 (stereo unspecified),-3,-3,-4,-6,-4,25113*
Cn1ccc2c(-c3ccc(CO)cc3)cc3c(c21)C1CCC3O1 (stereo unspecified),/,0,1,1,+,4284
CCN(CC)CCN1C(=O)C(=O)/C(=C(/O)c2c(C)[nH]c(C(=O)OC)c2C)C1c1cccc(OC)c1 (stereo unspecified),22,-4,-4,-4,0,18213*
Cc1cccc(NS(=O)(=O)c2ccc(-c3cnc(C4CC4)o3)cc2)c1C,8,-1,-2,-2,-2,4721
COc1ccc(-c2nnc(SCC(=O)N3CCC(Cc4ccccc4)CC3)o2)cc1OC,7,0,-5,-3,0,22436*
C=CCn1cnc2c(c1=O)c1nc3ccccc3nc1n2/N=C/c1ccccn1,18,-2,-1,-3,2,20073*
COc1ccc(/C=N/NC(=O)c2ccccc2O)cc1CN1CCOCC1,40*,-1,-7,-2,5,3833
O=c1cc(O)c2sc(Nc3ccc(F)cc3)nc2[nH]1,24,0,0,-1,1,2554
O=C(N/N=C/c1cc2ccccc2nc1Cl)c1ccncc1,12,0,0,-2,-2,4550
O=C(c1cccn2c(=O)c3cc(Cl)ccc3nc12)N1CCN(Cc2ccc3c(c2)OCO3)CC1,6,11,-8,11,13,16508*
CN(C)S(=O)(=O)c1cccc(NC(=O)CNC2CCCCC2)c1,9,2,-3,0,2,3722
Cc1ccc(-n2c(Cc3ccccc3)nnc2SCC(=O)NNC(=O)Cc2ccccc2)cc1,-3,0,-3,-3,-4,16282*
COCCCNC(=S)N/N=C/c1ccc(O)cc1O,33*,0,-3,-12,2,6199
Cc1cc(C(=O)N/N=C/c2ccccc2Br)no1,10,-1,1,-2,0,3288
COCCNC(=O)c1cc(-c2cccnc2)nc2ccc(Br)cc12,13,1,-1,1,0,23362*
Nc1nnc(CC(=O)N/N=C/c2ccc(-c3ccccc3Cl)o2)s1,39*,0,-2,-4,0,3047
COc1ccc(/C=C(\C#N)C(=O)NCc2ccccc2)cc1,40*,0,14,10,-2,4057
SMILES,GDH-TPI inh,BoNT-A LC inh2,Anthrax LF inh2,BoNT-F LC inh,Mtb FBA inh,Bead autofluor
O=[N+]([O-])c1cc(-c2ccc(/C=N/c3nc4ccccn4c3-c3ccco3)o2)ccc1Cl,37*,1,-4,-2,-1,4125
CCOC(=O)c1cccc(N2C(=O)C3C(C2=O)C2C=CC3C23CC3)c1 (stereo unspecified),-2,0,4,-1,2,3445
CCN(CC)S(=O)(=O)c1cccc(N=NC2=C(O)CCCC2=O)c1,9,-2,-3,-19,-1,2557
O=C1CN(c2ccccc2Cl)C(=O)CN1c1ccccc1Cl,0,-1,-2,-4,4,23954*
CCc1cccc(NC(=O)C2CCCN2S(=O)(=O)c2cccc3cccnc23)c1 (stereo unspecified),5,2,0,0,4,4092
CCc1cc(=O)oc2cc(OC(=O)CN3C(=O)NC4(CCCC4)C3=O)ccc12,19,2,-2,-1,+,4135
CCOc1ccc2nc(SCC3CC3(Cl)Cl)[nH]c2c1 (stereo unspecified),5,/,/,/,-2,/
Cn1cnnc1SCC(=O)n1c2ccccc2c2ccccc21,6,0,-1,-5,0,2802
Cc1ccc(-c2cn3cccnc3n2)cc1NC(=O)c1ccc(Br)o1,41*,-3,-5,-6,+,17184*
CN=C1c2cc3c(Br)c(OC)ccc3n2CCN1C,32*,1,0,-9,0,11129
CCOc1ccccc1NC(=O)C1C2C=CC(C2)C1C(=O)O (stereo unspecified),2,-4,-2,-7,1,25672*
CCCc1nnc(NC(=O)c2cccc(OC)c2)s1,3,?,0,8,-4,21067*
Cn1c(SCC(=O)N2CCCc3ccccc32)nnc1-c1c[nH]c2ccccc12,-4,0,-3,-8,3,3033
CCOc1cc(C)c(-c2onc(C(F)(F)F)c2-c2csc(C)n2)c(O)c1,-2,3,-8,1,-7,22729*
O=C1CC(N2CCN(c3cccc(C(F)(F)F)c3)CC2)C(=O)N1c1ccccc1F (stereo unspecified),-14,-1,-7,-3,0,3123
Cc1ccc2nc(N3CCN(C(=O)c4ccc(F)cc4)CC3)c(C#N)cc2c1,-3,5,0,0,19,4690
COc1cc(/C=C/C(=O)OCC(=O)NCc2ccccc2OC)ccc1O,18,3,11,4,4,4417
CC(=O)Nc1ccc(/C=N/Nc2nncc3ccccc23)cc1,15,5,0,48*,-2,3024
COc1ccc(/C=N/NC(=O)c2ccc3c(c2)OCO3)c(C(=O)O)c1OC,33*,1,8,-4,1,3314
C=CCn1c(N2C(=O)CC(Cc3ccccc3)C2=O)nc2ccccc21 (stereo unspecified),2,-1,-2,-2,1,22688*
CCCCc1[nH]c(=O)c(C#N)c2c1CSC(C)(C)C2,7,2,-4,1,6,22475*
O=c1[nH]c2ccccc2c(O)c1-c1ccccc1,22,0,1,0,7,5921
CN(C)/C=C/C(=O)c1ccc(Br)s1,29,0,-2,1,3,4266
CCC1(C)Cc2ccccc2-c2nc(NCCO)n(-c3ccc(C)cc3)c(=O)c21 (stereo unspecified),17,0,0,-6,163*,4643
O=C(Nc1cccnc1)c1ccccc1F,2,-1,-6,-12,2,3832
Cc1nn(C)cc1CNC(=O)Nc1ccc(Br)cc1Cl,4,0,-4,-2,1,10076
